The source of these data is PubChem BioAssay (NCI).

This is part of a sample that, as a whole, favours compounds with a hit. Of some 83,000 tested, about 20% had one in any assay.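 Testing used 96-well plates and a 48-hour single-concentration exposure. Example: -40 means 40% of the starting cells died.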 Unmarked numbers belong to inactive results. The source made the active and inactive calls. The calls were made as follows: active = growth percent below 10; inactive = the rest.

One assay has as its system CCRF-CEM leukemia. Briefly: NCI-60 one-dose screen, 48 h (100 = growth as untreated, 0 = no growth, -100 = all killed). To be noted: 10 µM unless noted.
`CC/C(=C(/c1ccc(Cl)cc1)c1ccc(OCCN2CCCC2)cc1)c1ccc(OC)cc1`: the growth is 40.6%.
`Nc1ncnc2c1N=C(c1ccc(Cl)cc1)CC(c1ccc3c(c1)OCO3)N2` (stereo not given): the growth was -54.1% (active).
In the case of `N=C(N)c1ccc(-c2ccc(-c3ccc(F)cc3)o2)o1`, the growth is 2.36% (active).
`CCCCC(=O)c1ccco1`: the growth is 92.3%.
Same read-out and setting: next, `C/C(=C(/c1ccc(Cl)cc1)c1ccc(OCCN2CCCC2)cc1)c1ccc(Cl)cc1`: 61.7%; `COC(=O)c1c2c(c[n+]([O-])c1C)C(=O)C(NCc1ccccc1)=CC2=O`: 2.92% (active).
Still for that read-out and setting: next, `Fc1ccc(-c2nn(-c3ccccc3)cc2-c2nc3ccccc3o2)cc1`: 66.4%; `COc1ccc2c3c([nH]c2c1)C(=O)c1nc(C)ccc1C3=O`: 53.2%; `CCN(C(=O)N1CCN(c2cc3c(cc2F)c(=O)c(C(=O)O)cn3C2CC2)CC1)c1nc(-c2ccc(Cl)cc2)cs1`: 20.7%.
As to `CCCNC(=O)Oc1ccc(/C(=C(/C)Cc2ccc(OC)cc2)c2ccc(OCCCN(C)C)cc2)cc1`, the growth was 56.4%.
The same measure, in the same setting: next, `CC(=O)OCc1nc(C#N)c(N(C)C)o1`: 88.2%; `Cn1ccnc1C(=O)C(=O)Nc1ccc(CC(=O)Nc2ccccc2)cc1`: 105%; `O=C(CN1C(=O)CCC1=O)Nc1ncc(Cc2ccc(F)cc2)s1`: 105%.
As to `CNc1nc(S(=O)c2ccc(C#N)cc2)nc2ccccc12` (stereo not given), the growth is 32.2%.
As for `Cn1c(-c2ccc(Br)cc2)c(O)c(=O)c2c(F)cccc21`, the growth was 94.1%.
`CCN(CC)CCCN1C(=O)c2c(c(C)c3c(oc4cc(O)ccc43)c2C)C1=O`: the growth is -6.12% (active).
Consider `Cn1ccc2c3c(ccc21)CC3=O`, for which the growth was 111%.
On the same count and under the same terms, the figure for `O=C1N[C@@H]2NC(=[N+]3CCOCC3)N[C@@H]2N1` is 108%; for `CCCCCOc1ccc(C(=O)/C(Br)=C/C(=O)O)cc1` it is 80.5%; for `O=C(/C=C/c1ccccc1)c1cccc(OCCCOc2cccc(C(=O)/C=C/c3ccccc3)c2)c1` it is 76.5%.
As to `O=C(Cc1ccccc1)Nc1nc(O)c(/C=C2\C(=O)C=Cc3ccccc32)s1`, the growth was 114%.
On to `Nc1c(C(=O)Nc2ccncc2)sc2nc3c(cc12)CCCCCC3`, for which the growth is 68.1%.
The same measure, in the same setting: the figure for `COc1ccc(C(=O)Nc2cccc(C3CC(=O)c4c(cc(OC)c(OC)c4OC)O3)c2)cc1` (stereo not given) is 9.44% (active).
Turning to `O=C(c1cc2ccccc2o1)c1nn(-c2ccccc2)/c(=N/N=Cc2cn(-c3ccccc3)nc2-c2cc3ccccc3oc2=O)s1`, the growth is 92.8%.
On to `CCCCCCCCCCCCCCCCCCOc1ccccc1CC(=O)NCC[N+]1(C)CCCC1`, for which the growth is 18.8%.
Same read-out and setting: next, `O=C(CSc1nc(-c2ccccc2)[nH]c1S(=O)(=O)c1ccccc1)NC1CC1`: 93.4%; `CC(C)N1CCN(Cc2ccc3c(NNC(=O)c4ccccc4)nc4cc(F)ccc4n23)CC1`: 10.8%; `O=S(=O)(NCCCNc1nccc(-c2c(-c3ccc(F)c(O)c3)nc3occn23)n1)c1ccccc1`: 79.1%.
Consider `COc1cc(-c2csc(NC(=O)c3cc(-n4cnc(C)c4)cc(C(F)(F)F)c3)n2)cc(OC)c1OC`, for which the growth was 24.4%.
As for `COc1cc2c(c(OC)c1OC)CCC(c1cccc(C(=O)Nc3cccc(Br)c3)c1)O2` (stereo not given), the growth is 69%.
For the compound `Cc1nn(-c2ccccc2)c(Oc2ccccn2)c1-c1nc2ccccc2s1`, the growth was 102%.
For `CSc1nnc(-c2cnn3c2NC(c2ccccc2)C3)n1-c1ccc(C(F)(F)F)cc1` (stereo not given), the growth was 48%.
Regarding `Cc1ccc(-c2cc(-c3ccc(Cl)cc3)nc(NC(=O)c3cccnc3)n2)cc1`, the growth was 106%.
Same read-out and setting: next, `CC1=C(C(=O)OC(C)C)C(c2ccc3c(c2)OCO3)NC(=S)N1` (stereo not given): 105%; `CCOC(=O)c1c2c(n3ccc(C)cc13)C(=O)c1ccccc1C2=O`: 99.9%.
Same read-out and setting: next, `O=S(=O)(NCCNc1cc(-c2c(-c3cccc(O)c3)nc3sccn23)ccn1)c1ccc(C(F)(F)F)cc1`: 25.4%.
Consider `Cc1nc2ncnc(Cl)c2[nH]1`, for which the growth was 87.7%.
Still for that read-out and setting: next, `N#Cc1nn(-c2cc(=O)[nH]c3ccc(Cl)cc23)c(N)c1C#N`: -15.8% (active).
Still for that read-out and setting: the figure for `C#COc1cccc(Nc2ncnc3ncc(NC(=O)CCl)cc23)c1` is 23.2% [6.25 µM]; for `COC(=O)[C@]1(C)CCC[C@]2(C)[C@H]3C[C@H]4C(C(C)C)=C[C@]3(CC[C@H]21)[C@H]1[C@@H]4[C@@H](OCCC#N)CC[C@@H]1OCCC#N` it is 19.1%.

The next assay has as its system MOLT-4 leukemia. The description is as above. To be noted: 10 µM unless noted.
On to `CC/C(=C(/c1ccc(Cl)cc1)c1ccc(OCCN2CCCC2)cc1)c1ccc(OC)cc1`, for which the growth was 32%.
Regarding `Nc1ncnc2c1N=C(c1ccc(Cl)cc1)CC(c1ccc3c(c1)OCO3)N2` (stereo not given), the growth is 71.5%.
Same read-out and setting: next, `N=C(N)c1ccc(-c2ccc(-c3ccc(F)cc3)o2)o1`: 8.09% (active); `CCCCC(=O)c1ccco1`: 102%.
Regarding `C/C(=C(/c1ccc(Cl)cc1)c1ccc(OCCN2CCCC2)cc1)c1ccc(Cl)cc1`, the growth is 62.9%.
Consider `COC(=O)c1c2c(c[n+]([O-])c1C)C(=O)C(NCc1ccccc1)=CC2=O`, for which the growth is -29.4% (active).
As for `Fc1ccc(-c2nn(-c3ccccc3)cc2-c2nc3ccccc3o2)cc1`, the growth is 73.7%.
Turning to `COc1ccc2c3c([nH]c2c1)C(=O)c1nc(C)ccc1C3=O`, the growth was 7.34% (active).
On to `CCN(C(=O)N1CCN(c2cc3c(cc2F)c(=O)c(C(=O)O)cn3C2CC2)CC1)c1nc(-c2ccc(Cl)cc2)cs1`, for which the growth is 5.81% (active).
With `CCCNC(=O)Oc1ccc(/C(=C(/C)Cc2ccc(OC)cc2)c2ccc(OCCCN(C)C)cc2)cc1`, the growth was 33.1%.
Turning to `CC(=O)OCc1nc(C#N)c(N(C)C)o1`, the growth was 97.1%.
`Cn1ccnc1C(=O)C(=O)Nc1ccc(CC(=O)Nc2ccccc2)cc1`: the growth was 107%.
With `O=C(CN1C(=O)CCC1=O)Nc1ncc(Cc2ccc(F)cc2)s1`, the growth was 102%.
`CNc1nc(S(=O)c2ccc(C#N)cc2)nc2ccccc12` (stereo not given): the growth was 68.6%.
Take `Cn1c(-c2ccc(Br)cc2)c(O)c(=O)c2c(F)cccc21`: the growth was 99%.
Turning to `CCN(CC)CCCN1C(=O)c2c(c(C)c3c(oc4cc(O)ccc43)c2C)C1=O`, the growth was -5.26% (active).
Take `Cn1ccc2c3c(ccc21)CC3=O`: the growth was 88.9%.
Take `O=C1N[C@@H]2NC(=[N+]3CCOCC3)N[C@@H]2N1`: the growth is 103%.
With `CCCCCOc1ccc(C(=O)/C(Br)=C/C(=O)O)cc1`, the growth is 65.4%.
Still for that read-out and setting: next, `O=C(/C=C/c1ccccc1)c1cccc(OCCCOc2cccc(C(=O)/C=C/c3ccccc3)c2)c1`: 86.9%; `O=C(Cc1ccccc1)Nc1nc(O)c(/C=C2\C(=O)C=Cc3ccccc32)s1`: 101%; `Nc1c(C(=O)Nc2ccncc2)sc2nc3c(cc12)CCCCCC3`: 70.3%.
On the same count and under the same terms, next, `COc1ccc(C(=O)Nc2cccc(C3CC(=O)c4c(cc(OC)c(OC)c4OC)O3)c2)cc1` (stereo not given): 14.3%; `O=C(c1cc2ccccc2o1)c1nn(-c2ccccc2)/c(=N/N=Cc2cn(-c3ccccc3)nc2-c2cc3ccccc3oc2=O)s1`: 93.3%; `CCCCCCCCCCCCCCCCCCOc1ccccc1CC(=O)NCC[N+]1(C)CCCC1`: 14%.
For the compound `O=C(CSc1nc(-c2ccccc2)[nH]c1S(=O)(=O)c1ccccc1)NC1CC1`, the growth was 93.8%.
With `CC(C)N1CCN(Cc2ccc3c(NNC(=O)c4ccccc4)nc4cc(F)ccc4n23)CC1`, the growth is 11.7%.
The same measure, in the same setting: next, `O=S(=O)(NCCCNc1nccc(-c2c(-c3ccc(F)c(O)c3)nc3occn23)n1)c1ccccc1`: 78.2%; `COc1cc(-c2csc(NC(=O)c3cc(-n4cnc(C)c4)cc(C(F)(F)F)c3)n2)cc(OC)c1OC`: 37.3%; `COc1cc2c(c(OC)c1OC)CCC(c1cccc(C(=O)Nc3cccc(Br)c3)c1)O2` (stereo not given): 49.4%.
The same measure, in the same setting: the figure for `Cc1nn(-c2ccccc2)c(Oc2ccccn2)c1-c1nc2ccccc2s1` is -49.2% (active); for `CSc1nnc(-c2cnn3c2NC(c2ccccc2)C3)n1-c1ccc(C(F)(F)F)cc1` (stereo not given) it is 41.9%.
`Cc1ccc(-c2cc(-c3ccc(Cl)cc3)nc(NC(=O)c3cccnc3)n2)cc1`: the growth is 93.2%.
On to `CC1=C(C(=O)OC(C)C)C(c2ccc3c(c2)OCO3)NC(=S)N1` (stereo not given), for which the growth was 110%.
The same measure, in the same setting: the figure for `CCOC(=O)c1c2c(n3ccc(C)cc13)C(=O)c1ccccc1C2=O` is 89.9%; for `O=S(=O)(NCCNc1cc(-c2c(-c3cccc(O)c3)nc3sccn23)ccn1)c1ccc(C(F)(F)F)cc1` it is 9.21% (active); for `Cc1nc2ncnc(Cl)c2[nH]1` it is 94.7%.
Consider `N#Cc1nn(-c2cc(=O)[nH]c3ccc(Cl)cc23)c(N)c1C#N`, for which the growth was -3.91% (active).
The same measure, in the same setting: next, `C#COc1cccc(Nc2ncnc3ncc(NC(=O)CCl)cc23)c1`: 50.4% [6.25 µM].
As for `COC(=O)[C@]1(C)CCC[C@]2(C)[C@H]3C[C@H]4C(C(C)C)=C[C@]3(CC[C@H]21)[C@H]1[C@@H]4[C@@H](OCCC#N)CC[C@@H]1OCCC#N`, the growth was 4.3% (active).
